Experimental findings from PubChem BioAssay (NCI) are described below.

The structures appear in SMILES notation. Compounds without any hit were thinned out: in the full panel of roughly 83,000, 20% have a hit.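 Each cell line was grown in a 96-well plate and treated with one concentration of compound for 48 hours. Values below 10 were considered active.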 Values without a mark were called inactive. Calls of active or inactive are those of the source.

The experiment concerns 786-0 renal. As to the kind of experiment: NCI-60 one-dose screen, 48 h (100 = growth as untreated, 0 = no growth, -100 = all killed). The note with it: 10 µM unless noted.
Turning to `C=C(C)[C@@H]1CC[C@]2(CNCCO)CC[C@]3(C)[C@H](CC[C@@H]4[C@@]5(C)CCC(N)[C@@](C)(CO)[C@@H]5CC[C@]43C)[C@@H]12` (some centres undefined), the growth was -58.1% (active). The same measure for `O=S(=O)(NCCNc1cc(-c2c(-c3cccc(O)c3)nc3sccn23)ccn1)c1ccc(Cl)cc1`: 62.1%. The same measure for `CC(C)(C)Nc1c(-c2c3ccccc3cc3ccccc23)nc2ccccn12`: 72%; for `CN(C)CCOC(=O)Nc1ccc(Cl)cc1`: 94.2%.

`CCOc1ccc(-c2nc3ccc(-c4nc5ccc(N6CCN(C)CC6)cc5[nH]4)cc3[nH]2)cc1OCC`: the growth was 22.3%. For `N[C@H]1CCC[C@@H]1NCCCCN1C(=O)c2cccc3cccc(c23)C1=O`, the growth is 54.8%. The figure for `COc1ccc(/C=C(\C#N)n2nnc3cc(F)c(F)cc32)c(OC)c1OC` is 93.9%; for `COc1cc2ccccc2cc1C(=O)NC(=S)Nc1ccc(-c2nc3ccccc3[nH]2)cc1` it is 38%.

In the case of `Cc1ccc(/C=C(\C#N)n2nnc3cc(Cl)c(Cl)cc32)cc1`, the growth was 5.73% (active). The same measure for `CC(C)(O)c1cccc(F)c1`: 104%; for `O=C1Nc2ccc(Cl)cc2/C1=N/N=C/c1c[nH]c2ccccc12`: 95.8%; for `N#Cc1c(-c2ccccc2)nc(SCC2CO2)nc1N1CCOCC1` (centres undefined): 65.5%. The figure for `COc1cc2c(cc1OC)-c1ccc3cc4c(cc3c1N(CCCN(C)C)C2)OCO4` is 35%; for `C=C1C(=O)O[C@H]2[C@H]1CC/C(Cn1cc(CNCCc3c[nH]c4ccc(Cl)cc34)nn1)=C\CC[C@@]1(C)O[C@@H]21` it is 67.4%. The same measure for `C#CC[C@H](N)C(=O)O`: 98.1% [20 µM].

Regarding `O=C(Oc1ccc([N+](=O)[O-])cc1)c1ccc(CBr)cc1`, the growth was 108%. The figure for `OC(CBr)c1ccnc2ccccc12` (centres undefined) is 99.1%; for `CCCNCC(=O)Nc1ccc(C(=O)OC(C)(C)CC)cc1` it is 90.8%; for `CC(=O)c1cc2c(o1)C(=O)c1ccccc1C2=O` it is -93.4% (active). The figure for `CS(=O)(=O)c1ccc(-c2[nH]c3ccc(F)cc3c2/C=N/NC(N)=S)cc1` is 40.3%; for `CC(C)c1ccc(C(=O)OC(=O)c2ccc(C(C)C)cc2)cc1` it is 95.8%; for `N=C(N)c1ccc(-c2ccc(-c3ccc(Cl)c(Cl)c3)o2)nc1` it is -74.9% (active). As for `N#C/C=C(\c1ccc([N+](=O)[O-])cc1)n1nnc2cc(Cl)c(Cl)cc21`, the growth was -26.7% (active). The figure for `CS(=O)(=O)c1ccc(-c2nc3cc(Cl)ccc3n2CC(=O)NO)cc1` is 99.5%.

Turning to `CC(=O)Nc1cccc(C2=CC(c3ccc(C)cc3)n3ncnc3N2)c1` (centres undefined), the growth was 95%.

Regarding `CCn1c(Sc2nnc(NC(=O)CCN3CCCC3)s2)nc2c1c(=O)n(C)c(=O)n2C`, the growth is 106%. The same measure for `N#Cc1c(NC(=O)c2cccc(C(F)(F)F)c2)sc2c1CCC(=O)C2`: 13.1%; for `CC(C)(C)c1ccc(C(=O)Nc2sc3c(c2C(N)=O)CCC(=O)C3)cc1`: 23.8%. The figure for `CCOC(=O)c1c(C)nc2c(c1N)/C(=C/c1cc(OC)c(OC)c(OC)c1)C(=O)N2c1ccc(OC)cc1` is 44.5%. The figure for `Nc1nc(Nc2ccc(Cl)cc2)nn1S(=O)(=O)c1ccc(-c2ccc(F)cc2)cc1` is 92.1%; for `CCNCCNc1cc(-c2ccc(C(F)(F)F)cc2)c(C#N)c2nc3cc(Cl)c(Cl)cc3n12` it is -78% (active); for `C=CCN1C(=O)[C@]2(SC1=S)[C@H](c1cccc(Cl)c1)CN(C)[C@]21C(=O)NC2C=CC(Cl)=C[C@H]21` (some centres undefined) it is 24.8%. `O=C(/C=C/C12c3ccccc3C(c3ccccc31)C1C(=O)N(c3ccccc3)C(=O)C12)c1ccccc1` (centres undefined): the growth was 3.15% (active). The same measure for `O=S(=O)(Nc1ccsc1-c1nc(-c2ccccc2)no1)c1cc(Cl)cc(Cl)c1`: 98.5%; for `CNC1(C#N)CCN(Cc2ccccc2)CC1`: 73.1%. The figure for `COc1cc2cc(Oc3ccc(NC(=O)Nc4cc(C(F)(F)F)cc(C(F)(F)F)c4)cc3)c(C)nc2cc1OCCN1CCCCC1` is -83.6% (active); for `CC(C)n1nc(C#Cc2cccc3cc(-c4cccc(C(F)(F)F)c4)ncc23)c2c(N)ncnc21` it is 89%; for `N[C@@H]1CCC[C@H]1NCCCCN1C(=O)c2cccc3cccc(c23)C1=O` it is 58%. The same measure for `CCN(CC)CCOC(=O)N1c2ccccc2Sc2ccccc21`: 91.4%.
